PubChem BioAssay (Tox21)
Results filed as inconclusive are left out. Activity calls are given as the source filed them. Unless noted, the call rests on the fitted dose curve; in most records, active means well fitted curve in the direction sought with a large enough effect in the repeat runs; inconclusive means weak or mixed curves; inactive means no such curve, though single readings can be large; an effect the other way counts as inactive or inconclusive.

Experiments:
[1] = target: Acetylcholinesterase (Homo sapiens) (UniProt P22303); assay: Acetylcholinesterase (AChE) small molecule antagonists: enzyme-based qHTS assay (AID 1347397; calls by dose curve; further: nearly all actives have a fitted effect of over 55% in size); settings: Potency: AChE enzyme activity inhibition; outcome: AChE enzyme activity inhibition
Summary of the method: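 Colorimetric DTNB read-out of thiocholine released from acetylthiocholine by recombinant human AChE (50 mU/mL as dispensed). Compounds were preincubated 30 min at RT before substrate/DTNB addition, with a 10 min RT reaction.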

[2] = target: Acetylcholinesterase (Homo sapiens) (UniProt P22303); assay: Acetylcholinesterase (AChE) small molecule antagonists: fluorescence cell-based qHTS assay (AID 1347398; calls by dose curve; further: nearly all actives have a fitted effect of over 50% in size); settings: Potency: AChE activity; outcome: AChE activity
Summary of the method: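 SH-SY5Y, 2,000 cells/well, attached overnight; cmpd 30 min 37 C; acetylthiocholine/Thiolite Green cocktail 40 min RT; fluorescence Ex/Em 490/520 nm.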

[3] = target: Acetylcholinesterase (Homo sapiens) (UniProt P22303); assay: Acetylcholinesterase (AChE) small molecule antagonists: enzyme-based qHTS assay with human liver microsomes (AID 1347399; calls by dose curve; further: nearly all actives have a fitted effect of over 60% in size); settings: Potency: qHTS inhibition; outcome: qHTS inhibition
Summary of the method: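 Recombinant human AChE (50 mU/mL in the enzyme mix) and human liver microsomes (0.25 mg/mL final) were preincubated with compound and NADPH (0.25 mg/mL final) for 30 min at 37 C. Acetylthiocholine/DTNB was then added; thiocholine was read colorimetrically after 10 min at room temperature.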

[4] = qHTS assay for small molecules that induce genotoxicity in human embryonic kidney cells expressing luciferase-tagged ATAD5 (AID 651632); further: nearly all actives have a fitted effect of over 15% in size
Summary of the method: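 DMSO vehicle served as the control. HEK293T reporter cells, 16 hr at 37C, then 30 min Amplite at room temperature; ATAD5 induction is measured as luciferase activity.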

[5] = qHTS assay for small molecule agonists of the p53 signaling pathway - cell viability (AID 651633; calls by dose curve;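 further: p53RE-bla HCT reporter cells with a stable beta-lactamase p53 reporter; series mostly up to about 83 µM; nearly all actives have a fitted effect of over 30% in size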)
Summary of the method: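 p53RE-bla cells were treated with compound for 16 hours at 37 C. Cytotoxicity was then measured as CellTiter-Glo luminescence after 30 min at room temperature.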

[6] = qHTS assay for small molecules that induce genotoxicity in human embryonic kidney cells expressing luciferase-tagged ATAD5 - cell viability (AID 651634; calls by dose curve; further: nearly all actives have a fitted effect of over 25% in size)
Summary of the method: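 Here HEK293T cells with the ATAD5 luciferase reporter are incubated with test compounds for 15.5 hr, and cytotoxicity is then gauged by measuring protease activity in live cells using fluorescence.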

[7] = qHTS assay for small molecule disruptors of the mitochondrial membrane potential - cell viability (AID 720634; calls by dose curve;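 further: human HepG2 liver cancer cells; series mostly up to about 83 µM; nearly all actives have a fitted effect of over 20% in size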)
Summary of the method: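 Viability of HepG2 cells is scored from ATP content by luminescence; cells are exposed to compound for 1 hr at 37 C and 5% CO2, then dosed with m-MPI dye before the CellTiter-Glo reagent.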

[8] = qHTS assay to test for compound auto fluorescence at 535 nm (green) in HepG2 cells (AID 720675)
[9] = qHTS assay to test for compound auto fluorescence at 460 nm (blue) in HEK293 cells (AID 720678)
Summary of the method: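 HEK293, 2,000 cells/well, 10% dialyzed FBS; attach 4-5 hr 37C; pin compound or DMSO; o/n 37C/5% CO2; fluorescence 405/460 nm; triamterene-equivalent units.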

[10] = qHTS assay to test for compound auto fluorescence at 590 nm (red) in HEK293 cells (AID 720679)
Summary of the method: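 Intensity at 540nm excitation and 590nm emission is reported as Rose Bengal sodium-equivalent autofluorescence. Measurements followed overnight exposure (37C, 5% CO2) of HEK293 cells, 2,000 per well, to 23 nL compound.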

[11] = qHTS assay to test for compound auto fluorescence at 535 nm (green) in HEK293 cells (AID 720680)
[12] = qHTS assay to test for compound auto fluorescence at 460 nm (blue) in HEK293 cell free culture (AID 720681)
Summary of the method: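 Compounds were added to cell-free DMEM with 10% FBS and fluorescence read directly. The blue channel used 405 nm excitation and 460 nm emission, with triamterene as the reference fluorophore.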

[13] = qHTS assay to test for compound auto fluorescence at 535 nm (green) in HEK293 cell free culture (AID 720682)
Summary of the method: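 Green-channel intensity (Ex/Em 485/535 nm) was recorded from compound-treated wells containing only DMEM with 10% FBS. Fluorescein provided the equivalency standard.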

[14] = qHTS assay to test for compound auto fluorescence at 590 nm (red) in HepG2 cell free culture (AID 720684)
Summary of the method: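 Rose Bengal sodium served as the reference for red signal. Test compounds were dispensed into serum-containing MEM (10% FBS) without cells, and plates were read at 540/590 nm.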

[15] = qHTS assay to test for compound auto fluorescence at 460 nm (blue) in HepG2 cell free culture (AID 720685)
Summary of the method: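 Cell-free plates of MEM plus 10% FBS received 23 nL compound or DMSO vehicle; blue-channel (405/460 nm) intensity scored against triamterene as reference fluorophore.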

[16] = qHTS assay to test for compound auto fluorescence at 535 nm (green) in HepG2 cell free culture (AID 720686)
[17] = qHTS assay to test for compound auto fluorescence at 460 nm (blue) in HepG2 cells (AID 720687)
Summary of the method: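 HepG2 cells in MEM with 10% FBS, attached overnight at 37 C, were exposed to compound or DMSO for 1 hr at 37 C, 5% CO2. Blue fluorescence was read at 405/460 nm, with triamterene as reference fluorophore.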

[18] = qHTS assay to identify small molecule antagonists of the glucocorticoid receptor (GR) signaling pathway - cell viability counter screen (AID 720693); further: nearly all actives have a fitted effect of over 55% in size
[19] = qHTS assay for identifying genotoxic compounds that show differential cytotoxicity against isogenic chicken DT40 cell lines with known DNA damage response pathways - wild type cell line (AID 743012); further: nearly all actives have a fitted effect of over 60% in size
Summary of the method: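 Viability of DNA repair-proficient chicken DT40 cells was assessed by CellTiter-Glo luminescence following 40 h compound exposure at 37 C/5% CO2.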

[20] = qHTS assay for identifying genotoxic compounds that show differential cytotoxicity against isogenic chicken DT40 cell lines with known DNA damage response pathways - Rad54/Ku70 mutant cell line (AID 743015); further: nearly all actives have a fitted effect of over 60% in size
[21] = qHTS assay to identify small molecule antagonists of the androgen receptor (AR) signaling pathway - cell viability counter screen (AID 743033; further: nearly all actives have a fitted effect of over 45% in size)
[22] = target: Androgen receptor (Homo sapiens) (UniProt P10275); assay: qHTS assay to identify small molecule antagonists of the androgen receptor (AR) signaling pathway (AID 743035; active means well fitted inhibition curve with a large enough effect in the signal ratio in the repeat runs, not every such curve was filed as active; the % refers to the signal ratio)
Summary of the method: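 Reporter HEK293 cells were exposed to compounds and R1881 overnight (16 h, 37C); beta-lactamase activity was then quantified by FRET fluorescence.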

[23] = target: Androgen receptor (Homo sapiens) (UniProt P10275); assay: qHTS assay to identify small molecule agonists of the androgen receptor (AR) signaling pathway (AID 743036; active means well fitted activation curve with a large enough effect in the signal ratio in the repeat runs, with a control signal flat, not every such curve was filed as active; the % refers to the signal ratio)
Summary of the method: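 Cell-based FRET reporter assay: HEK293 line with a UAS-beta-lactamase construct, compounds added in DMSO, 16 h exposure at 37C, then 2 h substrate step at room temperature and fluorescence intensity read.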

[24] = target: Androgen receptor (Homo sapiens) (UniProt P10275); assay: qHTS assay to identify small molecule agonists of the androgen receptor (AR) signaling pathway using the MDA cell line (AID 743040; further: nearly all actives have a fitted effect of over 20% in size)
Summary of the method: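 Luciferase read-out, ONE-Glo, 30 min RT. Cells: MDA-kb2 AR-luc, MMTV promoter with AR and GR response elements. Compound exposure 16 h, 37C, 0% CO2, after 5 h pre-incubation. qHTS agonist mode.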

[25] = qHTS assay to identify small molecule antagonists of the androgen receptor (AR) signaling pathway using the MDA cell line - cell viability counter screen (AID 743041; further: nearly all actives have a fitted effect of over 45% in size)
Summary of the method: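 Cytotoxicity counter screen: MDA-kb2 AR-luc cells, compound + R1881, 16 h, 37C, 0% CO2; CellTiter-Fluor added at 15.5 h, fluorescence read after 30 min.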

[26] = target: Androgen receptor (Homo sapiens) (UniProt P10275); assay: qHTS assay to identify small molecule antagonists of the androgen receptor (AR) signaling pathway using the MDA cell line (AID 743042; further: nearly all actives have a fitted effect of over 55% in size)
Summary of the method: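 MDA-kb2 breast carcinoma cells carrying MMTV-luciferase (AR/GR responsive) were co-treated with compounds and the agonist R1881 for 16 h at 37C. Inhibition read as ONE-Glo luminescence; CellTiter-Fluor fluorescence measured in parallel for cytotoxicity.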

[27] = qHTS assay to identify small molecule antagonists of the thyroid receptor (TR) signaling pathway - cell viability counter screen (AID 743064); further: nearly all actives have a fitted effect of over 50% in size
Summary of the method: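 In rat pituitary GH3.TRE-Luc reporter cells co-exposed to compound and 1 nM T3 for 23.5 h, cytotoxicity was assessed with CellTiter-Fluor in the same wells, read by fluorescence.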

[28] = qHTS assay to identify small molecule antagonists of the thyroid receptor (TR) signaling pathway (AID 743065); further: series mostly up to about 70 µM; nearly all actives have a fitted effect of over 55% in size
Summary of the method: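 GH3.TRE-Luc rat pituitary cells (two TREs driving luciferase) were dosed with compound, then stimulated with 1 nM T3 (final) for 23.5 h at 37 C. ONE-Glo luminescence was the read-out, with CellTiter-Fluor fluorescence as the cytotoxicity counter-screen.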

[29] = tested on: thyroid hormone receptor (rat, GH3 cells); assay: qHTS assay to identify small molecule agonists of the thyroid receptor (TR) signaling pathway (AID 743066; calls by dose curve)
[30] = target: Estrogen receptor (Homo sapiens) (UniProt P03372); assay: qHTS assay to identify small molecule antagonists of the estrogen receptor alpha (ER-alpha) signaling pathway (AID 743069; active means well fitted curve in the direction sought with a large enough effect in the signal ratio in the repeat runs, not every such curve was filed as active; the % refers to the signal ratio)
Summary of the method: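 Beta-lactamase FRET fluorescence is read after 2 hr at room temperature with LiveBLAzer B/G substrate. Before that, ER-alpha-bla HEK293 cells sit 4 hr after plating, then receive compound plus 17beta-estradiol and incubate 18 hr at 37C.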

[31] = qHTS assay to identify small molecule antagonists of the estrogen receptor alpha (ER-alpha) signaling pathway - cell viability counter screen (AID 743074; calls by dose curve;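 further: HEK293 cells carrying ER-alpha-UAS-bla reporter stimulated with 17beta-estradiol; nearly all actives have a fitted effect of over 45% in size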)
[32] = target: Estrogen receptor (Homo sapiens) (UniProt P03372); assay: qHTS assay to identify small molecule agonists of the estrogen receptor alpha (ER-alpha) signaling pathway (AID 743075; calls by dose curve;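 further: HEK293 GripTite cells with ER-alpha and UAS-driven beta-lactamase reporter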)
[33] = target: Estrogen receptor (Homo sapiens) (UniProt P03372); assay: qHTS assay to identify small molecule agonists of the estrogen receptor alpha (ER-alpha) signaling pathway using the BG1 cell line (AID 743079); further: nearly all actives have a fitted effect of over 20% in size
[34] = qHTS assay to identify small molecule antagonists of the estrogen receptor alpha (ER-alpha) signaling pathway using the BG1 cell line (AID 743080; calls by dose curve;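 further: BG1 cells stimulated with 17beta-estradiol alongside compound; series mostly up to about 70 µM; nearly all actives have a fitted effect of over 25% in size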)
Summary of the method: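 BG1Luc4E2, endogenous ER-alpha, 4xERE-luc; 5 d charcoal-stripped FBS, phenol red free; 24 h plating; cpd + 17beta-estradiol 21.5 h, 37 C/5% CO2; CellTiter-Fluor viability 30 min, then ONE-Glo luciferase 30 min RT.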

[35] = target: Aromatase (Homo sapiens) (UniProt P11511); assay: qHTS assay to identify aromatase inhibitors (AID 743083)
[36] = qHTS assay to identify aromatase inhibitors - cell viability counter screen (AID 743084)
[37] = target: Aryl hydrocarbon receptor (Homo sapiens) (UniProt P35869); assay: qHTS assay to identify small molecule that activate the aryl hydrocarbon receptor (AhR) signaling pathway (AID 743085);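 further: HG2L7.5c1 human HepG2 liver cells with stably integrated DRE-driven firefly reporter; series mostly up to about 70 µM; nearly all actives have a fitted effect of over 15% in size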
Summary of the method: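 AhR agonist activity is inferred from enhanced light output of a DRE-controlled firefly luciferase reporter in HepG2 cells, measured with ONE-Glo following 24 h treatment at 37C.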

[38] = qHTS assay to identify small molecule that activate the aryl hydrocarbon receptor (AhR) signaling pathway - cell viability counter screen (AID 743086);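 further: HepG2 liver cells carrying the AhR DRE luciferase reporter; series mostly up to about 70 µM; nearly all actives have a fitted effect of over 45% in size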
Summary of the method: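 HepG2-AhR-luc (HG2L7.5c1) cells, 4000/well, treated 24 h at 37 C with compound; viability measured as CellTiter-Fluor fluorescence after 30 min in the same wells as the luciferase read.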

[39] = target: Peroxisome proliferator-activated receptor gamma (Homo sapiens) (UniProt P37231); assay: qHTS assay to identify small molecule agonists of the peroxisome proliferator-activated receptor gamma (PPARg) signaling pathway (AID 743094; active means well fitted activation curve with a large enough effect in the signal ratio in the repeat runs, not every such curve was filed as active; the % refers to the signal ratio)
Summary of the method: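 Agonism was assessed in a beta-lactamase reporter system, HEK293H cells with a stably integrated UAS-bla construct under PPARg control; the 17 h treatment at 37C preceded a 1 h room-temperature FRET substrate read.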

Measured: Potency

Androgen receptor (Homo sapiens), sequence (P10275 whole entry, looked up): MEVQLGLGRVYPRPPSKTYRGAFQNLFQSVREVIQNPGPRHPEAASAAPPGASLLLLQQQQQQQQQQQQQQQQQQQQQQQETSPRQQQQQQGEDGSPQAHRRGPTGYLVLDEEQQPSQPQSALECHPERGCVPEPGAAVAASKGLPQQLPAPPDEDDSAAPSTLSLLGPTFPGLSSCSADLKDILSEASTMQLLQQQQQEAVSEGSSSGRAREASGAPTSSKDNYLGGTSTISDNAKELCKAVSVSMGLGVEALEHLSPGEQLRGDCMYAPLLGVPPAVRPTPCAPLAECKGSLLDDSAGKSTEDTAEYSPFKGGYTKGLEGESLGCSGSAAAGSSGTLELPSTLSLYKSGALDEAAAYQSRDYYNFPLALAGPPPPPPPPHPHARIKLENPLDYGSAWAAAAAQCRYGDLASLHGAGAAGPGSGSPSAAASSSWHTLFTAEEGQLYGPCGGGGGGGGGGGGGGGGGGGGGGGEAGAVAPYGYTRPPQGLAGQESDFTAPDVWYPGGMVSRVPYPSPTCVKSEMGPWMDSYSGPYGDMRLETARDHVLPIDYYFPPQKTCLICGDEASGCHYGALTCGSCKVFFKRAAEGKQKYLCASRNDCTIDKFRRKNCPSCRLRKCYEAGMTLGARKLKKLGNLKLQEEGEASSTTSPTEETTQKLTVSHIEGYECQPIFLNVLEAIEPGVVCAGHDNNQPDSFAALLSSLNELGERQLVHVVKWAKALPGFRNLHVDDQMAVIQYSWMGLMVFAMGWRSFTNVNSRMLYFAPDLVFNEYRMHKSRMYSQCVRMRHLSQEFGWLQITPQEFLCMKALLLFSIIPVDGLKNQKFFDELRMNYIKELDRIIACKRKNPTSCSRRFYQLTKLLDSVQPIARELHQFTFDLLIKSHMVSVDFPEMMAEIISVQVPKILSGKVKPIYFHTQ
Estrogen receptor (Homo sapiens), sequence (P03372 whole entry, looked up): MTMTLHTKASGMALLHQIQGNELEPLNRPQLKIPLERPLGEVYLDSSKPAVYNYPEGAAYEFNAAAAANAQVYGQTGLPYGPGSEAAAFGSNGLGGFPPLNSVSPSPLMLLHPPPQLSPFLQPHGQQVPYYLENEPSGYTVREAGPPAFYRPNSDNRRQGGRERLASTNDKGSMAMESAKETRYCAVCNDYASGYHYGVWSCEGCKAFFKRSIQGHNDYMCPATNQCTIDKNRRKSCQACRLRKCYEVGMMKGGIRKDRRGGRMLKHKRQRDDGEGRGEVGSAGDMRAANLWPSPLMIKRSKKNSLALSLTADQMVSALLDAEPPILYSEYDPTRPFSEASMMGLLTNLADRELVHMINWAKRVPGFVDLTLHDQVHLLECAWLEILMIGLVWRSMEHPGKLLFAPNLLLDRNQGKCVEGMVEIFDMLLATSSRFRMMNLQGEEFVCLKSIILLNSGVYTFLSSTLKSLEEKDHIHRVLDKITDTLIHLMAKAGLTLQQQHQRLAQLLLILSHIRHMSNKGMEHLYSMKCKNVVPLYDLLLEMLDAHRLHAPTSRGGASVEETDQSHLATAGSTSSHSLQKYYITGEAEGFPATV
Acetylcholinesterase (Homo sapiens), sequence (P22303 whole entry, looked up): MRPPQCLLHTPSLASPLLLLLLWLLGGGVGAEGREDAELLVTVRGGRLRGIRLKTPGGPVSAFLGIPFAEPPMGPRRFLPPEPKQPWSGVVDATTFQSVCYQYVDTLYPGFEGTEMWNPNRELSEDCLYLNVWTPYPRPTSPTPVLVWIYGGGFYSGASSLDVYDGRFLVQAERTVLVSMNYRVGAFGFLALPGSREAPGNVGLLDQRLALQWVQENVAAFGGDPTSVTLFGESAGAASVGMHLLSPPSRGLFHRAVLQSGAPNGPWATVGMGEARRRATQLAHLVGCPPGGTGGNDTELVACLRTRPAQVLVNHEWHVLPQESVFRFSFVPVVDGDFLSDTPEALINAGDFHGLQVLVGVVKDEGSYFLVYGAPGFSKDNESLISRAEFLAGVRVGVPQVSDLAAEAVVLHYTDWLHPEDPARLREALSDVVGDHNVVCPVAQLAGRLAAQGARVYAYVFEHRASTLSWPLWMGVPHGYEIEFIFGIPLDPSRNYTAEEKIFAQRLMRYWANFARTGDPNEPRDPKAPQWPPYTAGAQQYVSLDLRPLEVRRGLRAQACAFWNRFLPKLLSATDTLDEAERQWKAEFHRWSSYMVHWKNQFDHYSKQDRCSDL
Peroxisome proliferator-activated receptor gamma (Homo sapiens), sequence (P37231 whole entry, looked up): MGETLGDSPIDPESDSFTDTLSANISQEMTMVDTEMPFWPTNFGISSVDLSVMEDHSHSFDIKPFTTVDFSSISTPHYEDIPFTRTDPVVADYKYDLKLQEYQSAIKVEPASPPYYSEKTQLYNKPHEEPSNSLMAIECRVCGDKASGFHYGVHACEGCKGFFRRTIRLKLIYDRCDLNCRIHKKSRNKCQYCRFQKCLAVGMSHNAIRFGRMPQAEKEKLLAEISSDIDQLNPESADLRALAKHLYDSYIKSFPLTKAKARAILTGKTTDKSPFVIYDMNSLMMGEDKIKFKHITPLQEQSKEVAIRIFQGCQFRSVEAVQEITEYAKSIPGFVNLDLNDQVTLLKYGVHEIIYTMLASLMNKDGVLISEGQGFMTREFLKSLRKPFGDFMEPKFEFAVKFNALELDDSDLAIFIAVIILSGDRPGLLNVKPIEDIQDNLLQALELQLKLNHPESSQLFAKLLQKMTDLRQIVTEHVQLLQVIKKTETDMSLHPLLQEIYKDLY
Aryl hydrocarbon receptor (Homo sapiens), sequence (P35869 whole entry, looked up): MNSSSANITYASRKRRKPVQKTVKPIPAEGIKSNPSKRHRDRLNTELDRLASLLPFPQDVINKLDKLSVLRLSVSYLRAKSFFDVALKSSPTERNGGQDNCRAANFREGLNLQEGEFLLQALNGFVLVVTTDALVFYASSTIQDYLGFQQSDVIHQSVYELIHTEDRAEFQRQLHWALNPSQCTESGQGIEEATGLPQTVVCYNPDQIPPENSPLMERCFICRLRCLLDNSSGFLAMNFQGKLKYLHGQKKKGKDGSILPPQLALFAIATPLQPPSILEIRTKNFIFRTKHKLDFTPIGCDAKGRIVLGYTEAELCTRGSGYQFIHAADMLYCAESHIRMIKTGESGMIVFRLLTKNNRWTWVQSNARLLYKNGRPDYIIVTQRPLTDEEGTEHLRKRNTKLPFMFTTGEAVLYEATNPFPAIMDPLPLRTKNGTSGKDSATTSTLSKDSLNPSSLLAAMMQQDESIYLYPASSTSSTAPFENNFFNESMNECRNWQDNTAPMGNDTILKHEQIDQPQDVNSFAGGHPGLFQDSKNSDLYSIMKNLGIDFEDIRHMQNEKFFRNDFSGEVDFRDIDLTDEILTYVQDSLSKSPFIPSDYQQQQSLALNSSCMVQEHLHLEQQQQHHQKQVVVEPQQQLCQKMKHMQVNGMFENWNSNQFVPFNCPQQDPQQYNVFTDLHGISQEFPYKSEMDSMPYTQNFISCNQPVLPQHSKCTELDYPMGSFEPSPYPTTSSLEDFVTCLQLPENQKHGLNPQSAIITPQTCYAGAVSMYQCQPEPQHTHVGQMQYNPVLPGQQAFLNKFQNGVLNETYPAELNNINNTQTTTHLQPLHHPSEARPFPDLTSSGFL
Aromatase (Homo sapiens), sequence (P11511 whole entry, looked up): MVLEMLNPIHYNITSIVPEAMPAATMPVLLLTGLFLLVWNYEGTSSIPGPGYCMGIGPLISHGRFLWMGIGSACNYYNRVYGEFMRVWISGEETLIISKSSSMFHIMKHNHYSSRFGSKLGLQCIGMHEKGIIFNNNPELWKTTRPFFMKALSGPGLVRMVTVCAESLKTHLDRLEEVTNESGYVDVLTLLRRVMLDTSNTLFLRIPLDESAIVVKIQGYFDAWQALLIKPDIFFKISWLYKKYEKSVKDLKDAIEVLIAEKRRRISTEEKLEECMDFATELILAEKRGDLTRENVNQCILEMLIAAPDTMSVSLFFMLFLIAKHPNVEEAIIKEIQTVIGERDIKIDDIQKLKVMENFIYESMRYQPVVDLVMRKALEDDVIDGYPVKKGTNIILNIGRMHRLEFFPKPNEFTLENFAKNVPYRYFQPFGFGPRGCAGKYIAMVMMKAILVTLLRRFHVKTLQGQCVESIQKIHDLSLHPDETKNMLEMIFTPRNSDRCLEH

c1ccc(CC2=NCCN2)cc1
inactive: [1] | [2] | [3]

C[C@@H]1[C@H](O)[C@@H](C)/C=C/C=C/CC/C=C/C=C/C=C/C=C/[C@H](O[C@H]2O[C@@H](C)[C@H](O)[C@@H](N)[C@H]2O)CC2O[C@](O)(C[C@@H](O)[C@H](O)CC[C@@H](O)C[C@@H](O)C[C@@H](O)CC(=O)O[C@H]1C)C[C@H](O)[C@H]2C(=O)O
not listed: [1] | [2] | [3]
inactive: all other assays above
